Bioassay records (PubChem)
ANO1 block: blocks the mouse calcium-activated chloride channel TMEM16A | HEK293 TMEM16A/YFP iodide influx fluorescence, ionomycin | normalized B-score (activity score, 25-100; higher = stronger inhibition) at 10 µM | 1.2% of 310,000 active | AID 588511 | Q8BHY3;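 active means ratio plate-corrected score three or more library SD toward inhibition, starting fluorescence score within five deviations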;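 further: score derived from kinetic fluorescence span divided by baseline fluorescence per well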
NTR1 ag: activates human neurotensin receptor 1. NTR1-U2OS beta-arrestin-GFP spot imaging, agonist mode. activation, % at 20 µM. 0.17% of 330,000 active;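 active means activation at or above 40% of the spot to cytoplasm intensity ratio, with at least 20 cells analyzed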;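 further: 0% = DMSO without peptide and 100% = 100 nM NTR1 peptide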
Target sequence (P30989 whole entry, looked up): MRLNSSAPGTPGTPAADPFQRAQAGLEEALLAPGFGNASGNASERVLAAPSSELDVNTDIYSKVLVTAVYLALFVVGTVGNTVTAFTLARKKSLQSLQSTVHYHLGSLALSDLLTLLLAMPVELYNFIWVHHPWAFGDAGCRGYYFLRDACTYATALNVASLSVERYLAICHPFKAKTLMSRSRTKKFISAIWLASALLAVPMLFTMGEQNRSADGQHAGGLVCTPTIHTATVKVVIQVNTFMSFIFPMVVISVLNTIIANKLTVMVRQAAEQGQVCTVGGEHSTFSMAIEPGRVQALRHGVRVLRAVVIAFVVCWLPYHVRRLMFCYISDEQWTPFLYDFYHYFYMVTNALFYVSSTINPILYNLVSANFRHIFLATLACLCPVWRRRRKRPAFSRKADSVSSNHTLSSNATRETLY
MEKK2 mut-MEK5: signal of MEK5 binding to mutant human MEKK2 PB1 domain | bead flow cytometry, Alexa488-MEK5 binding to MEKK2 mutant | percent response, % at 10 µM | 0.35% of 290,000 active; in the data active means percent response above about 24%, passing the limit was not always enough
MEKK2 WT-MEK5: raises or lowers MEK5 binding to wildtype human MEKK2 PB1 domain | bead flow cytometry, Alexa488-MEK5 binding to MEKK2 WT; actives lie on both sides | binding response (% of control), % at 10 µM | 1.1% of 290,000 active | AID 1531; in the data active means binding response below about 67% or above about 130%
MEKK3 PB1 HTS: MEKK3-MEK5 PB1 interaction, increase or decrease. Q99759. bead-based flow cytometry, Alexa488-MEK5 binding to MEKK3; actives lie on both sides; 0 = blocked by unlabeled MEK5, 100 = vehicle. binding response (% of control), % at 10 µM. 1.4% of 290,000 active. AID 1529;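 active means binding response more than 3 SD above or below the average of its plate-row segment, actives on both sides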;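 further: Alexa488 bead fluorescence after subtracting the streptavidin-only scavenger bead signal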
TMEM16A act: activators or potentiators of mouse TMEM16A chloride channel | Q8BHY3 | HEK293 TMEM16A/YFP-H148Q/I152L, iodide quench fluorescence; hits give low values | B-score at 10 µM | 0.3% of 340,000 active | AID 623877;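 active means fluorescence-ratio B-score plate-corrected deviation score at least 3 library SD below zero, with starting fluorescence score within 5 deviations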;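 further: channel opened by trigger with iodide after compound preincubation; score built on the fluorescence ratio of max minus min over baseline; more negative score means more quench and so TMEM16A activation or potentiation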
Starred values were filed as active, the others as inactive; i = inactive; . = not tested or not shown; [ ] = dose if it differs, or a comment. Only some compounds are listed: those with a hit (about 3.4% of all), similar ones and a draw of the others.

SMILES	ANO1 block	NTR1 ag	MEKK2 mut-MEK5	MEKK2 WT-MEK5	MEKK3 PB1 HTS	TMEM16A act
N#CC(c1ccc(Cl)cc1)c1ccc2c(C(F)(F)F)cc(C(F)(F)F)nc2n1 (centres undefined)	100*	11	11	100	103	i
O=C(Nc1ccc(Cl)cc1)Nc1ccccc1NS(=O)(=O)c1cccs1	100*	0	-3	97	97	i
C=C(C)C(=O)OCC(O)COc1ccc(C(C)(C)c2ccc(OCC(O)COC(=O)C(=C)C)cc2)cc1 (centres undefined)	100*	16	.	.	.	i
CC(C)(C)OC(=O)NCCCCCc1nnc(SCC(=O)Nc2cccc(Cl)c2)o1	100*	2	-3	102	101	i
CC1CCN(C(=O)CSc2ccc(-c3ccc(F)cc3)nn2)CC1	i	1	.	.	.	i
CCCCn1nc(C(=O)N(C)C2CCCCC2)c2ccccc2c1=O	.	0	.	.	.	-30*
CC1=C(C)/C(=N\OS(=O)(=O)c2ccc(C)cc2)C=CC1=O	25*	.	-1	105	106	-4.8*
COc1ccc(NC(=O)Nc2nnc(Cc3ccc(F)cc3)s2)cc1	i	1	3	106	105	i
CCOC(=O)N1CCC(N(CCOC)C(=O)Nc2ccc(CC)cc2)CC1	i	-1	3	100	105	i
COc1ccc(COC(=O)CCc2cc(OC)c(OC)c(OC)c2)cc1F	.	.	.	.	.	i
Cc1ccc(C(C[N+](=O)[O-])Sc2ccc(N)cc2)cc1 (centres undefined)	i	54*	-9	94	98	i
Cc1cc(C(=O)COC(=O)c2ccc[nH]c2=O)c(C)n1-c1ccccc1F	i	0	20	100	103	i
CC1C=CCC2C(=O)N(c3cccc(C(=O)Nc4ccc(Br)cc4)c3)C(=O)C12 (centres undefined)	25*	2	2	105	102	i
CCCCCCSc1ccc([C@H]2N[C@@](C)(C(=O)OC)[C@H]3C(=O)N(C)C(=O)[C@@H]23)cc1	100*	2	.	.	.	i
O=c1[nH]c(SCc2nc3ccccc3n2Cc2ccccc2)nc2ccccc12	i	3	-4	97	93	i
O=C(N/N=C/c1cccs1)c1cccc(NC(=O)c2ccc(Cl)cc2)c1	i	1	0	110	132*	.
O=C(c1ccc2ccccc2c1)C1CCCN(C(=O)c2noc3c2CCCC3)C1 (centres undefined)	25*	6	-1	106	108	i
Cc1ccccc1CS(=O)(=O)c1nnc([C@H](Cc2ccccc2)NC(=O)OC(C)(C)C)o1	i	0	4	103	108	-5.2*
COc1ccc2[nH]c3c(c2c1)CCN1C(=O)C(CC(=O)NCCc2ccccn2)C[C@H](C(=O)N2CCCCC2)[C@@]31C (some centres undefined)	.	0	.	.	.	.
CCOc1ccccc1C1CC(=O)Nc2cc3c(cc21)OCCO3 (centres undefined)	i	7	-4	97	97	.
CC1CCCCC12NC(=O)N(CC(=O)OCc1cccc(F)c1)C2=O (centres undefined)	.	-1	.	.	.	-20*
NC(=O)c1cc(S(=O)(=O)N2CCCCC2)cs1	i	-1	2	104	102	i
Cc1cc(SCC(=O)c2ccc3c(c2)OCO3)nc2ccccc12	i	4	39	38*	113	i
C(=N\Nc1nc2ccccc2[nH]1)/c1c[nH]c2ccccc12	i	13	11	155*	105	i
CN(C)CC(CCC(CN(C)C)C(=O)c1ccccc1)C(=O)c1ccccc1 (centres undefined)	.	.	9	111	99	-9.5*
SMILES	ANO1 block	NTR1 ag	MEKK2 mut-MEK5	MEKK2 WT-MEK5	MEKK3 PB1 HTS	TMEM16A act
CC(=O)Nn1cnc2c(c1=O)C1(CCCC1)Cc1ccccc1-2	i	-3	1	94	104	i
COc1ccc(NC(=O)C2CC(=O)N=C(N)S2)cc1 (centres undefined)	i	1	2	-11*	98	i
O=C(Nc1ccc2nc(-c3ccccc3)oc2c1)c1ccco1	i	-6	4	105	105	-14*
Nc1ccc(S(=O)(=O)Nc2ccc(Cl)nn2)cc1	i	1	-5	88	91	i
CCC1CCCCN1CCCNC(=O)Cn1cnc2sc(C)c(S(=O)(=O)N3CC(C)CC(C)C3)c2c1=O (centres undefined)	i	-2	26*	135*	101	i
O=C(CCNNC(=O)c1ccncc1)NCc1ccccc1	i	1	2	96	81	-14*
O=C(c1cccc(S(=O)(=O)N2CCN(c3ccccc3)CC2)c1)N1CCCC(C(F)(F)F)C1 (centres undefined)	25*	2	.	.	.	i
Cc1cc(C(=O)COC(=O)c2ccc(O)cc2)c(C)n1-c1ccccc1F	i	4	-1	101	110	-29*
COc1cccc(Oc2ccc(S(=O)(=O)N3CCOCC3)cc2[N+](=O)[O-])c1	.	4	.	.	.	i
Cc1nc2c3ccccc3n(Cc3ccccc3F)c2s1	i	1	-2	95	100	i
COc1ccc(CCNC(=O)C2CCN(S(=O)(=O)c3cccs3)CC2)cc1OC	i	-1	9	105	104	i
CC(C)OC(=O)CSc1nnc(-c2cnccn2)n1C	i	-1	4	105	104	-5.8*
CC(C)(C)C(=O)N1CCN(c2ncnc3scc(-c4ccccc4)c23)CC1	i	2	-4	92	97	i
Cc1ccc(S(=O)(=O)N2c3ccccc3CC2C)cc1 (centres undefined)	i	2	-5	98	100	i
COc1ccc(NC(=O)c2cc(S(=O)(=O)NCC3COc4ccccc4O3)ccc2F)cc1 (centres undefined)	i	0	11	116	105	i
O=C(N/C(=C\c1cccs1)C(=O)N1CCOCC1)c1cccs1	i	1	-5	96	100	i
CCN(C(=O)COC(=O)C1CCN(S(=O)(=O)c2ccc(C)c(C)c2)CC1)C1CCCCC1	.	4	.	.	.	i
Cc1cccc(C2(c3cccc(C)c3)CC2C(=O)Nc2ccc([N+](=O)[O-])cc2O)c1 (centres undefined)	100*	20	2	108	107	i
Cc1noc(C)c1CSCC(=O)N1CCN(c2ccc([N+](=O)[O-])cc2)CC1	25*	0	8	106	105	i
